This is a sample that favours compounds with a hit; in the whole collection about 9.2% have one here.
ELG1 repair inh: blocks ELG1-dependent DNA repair in HEK293T cells; HEK293T ELG1-luciferase reporter, luminescence, 16 h; DNA damage induced by 5-fluorouridine; Potency, µM (doses to about 46.1 µM), actives largely listed as inhibitors; hit rate 2.3% among 330,000; AID 504467; note: nearly all actives have a fitted effect of over 55% in size
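Overnight (16 hr) co-exposure of 2,000 cells/well to 5-fluorouridine and compound at 37 °C preceded detection. Luciferase was quantified via ONE-Glo luminescence; loss of signal denotes inhibition.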
NPC1 prom act: activators of NPC1 promoter; Huh7 NPC1 promoter luciferase reporter, 24 h; Potency, µM (titrated, usually from 9.22 µM), most hits filed as activators; hit rate 2.4% among 320,000; AID 485313; note: nearly all actives have a fitted effect of over 60% in size
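NPC1 promoter–luciferase Huh7 cells; 24 h compound; luminescence.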
SMN2 splice up: SMN2 splice variant enhancement; HEK293 SMN2-luciferase splicing reporter, luminescence, 30-36 h; Potency, µM (doses to about 46.1 µM), actives largely listed as activators; hit rate 2.8% among 210,000; AID 1458; note: nearly all actives have a fitted effect of over 55% in size
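HEK293 cells carry an SMN2 minigene-luciferase reporter in which exon 7 inclusion puts luciferase in frame. Cells were seeded at 2000 cells/well, attached for 10-12 hours, then exposed to compounds for 30-36 hours at 37C before ONE-Glo luminescence.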
Rab9 promoter act: activators of Rab9 promoter; Huh7 Rab9 promoter-luciferase reporter, luminescence, 24 h; Potency, µM (doses to about 9.22 µM), actives largely listed as activators; hit rate 2.8% among 320,000; AID 485297; note: nearly all actives have a fitted effect of over 60% in size
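Measured in stably transfected Huh7 cells bearing a Rab9 promoter–luciferase construct: 24 h compound treatment at 37 °C, followed by luminescence detection.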
FLuc counter: inhibits or activates purified firefly luciferase, miR-21 counter-screen | AID 588342 | P08659 | Potency, µM (highest dose often 57.5 µM), actives largely listed as inhibitors | purified FLuc, Km substrates, luminescence inhibition | hit rate 6.9% among 360,000; note: nearly all actives have a fitted effect of over 55% in size
Target sequence (P08659 whole entry, looked up): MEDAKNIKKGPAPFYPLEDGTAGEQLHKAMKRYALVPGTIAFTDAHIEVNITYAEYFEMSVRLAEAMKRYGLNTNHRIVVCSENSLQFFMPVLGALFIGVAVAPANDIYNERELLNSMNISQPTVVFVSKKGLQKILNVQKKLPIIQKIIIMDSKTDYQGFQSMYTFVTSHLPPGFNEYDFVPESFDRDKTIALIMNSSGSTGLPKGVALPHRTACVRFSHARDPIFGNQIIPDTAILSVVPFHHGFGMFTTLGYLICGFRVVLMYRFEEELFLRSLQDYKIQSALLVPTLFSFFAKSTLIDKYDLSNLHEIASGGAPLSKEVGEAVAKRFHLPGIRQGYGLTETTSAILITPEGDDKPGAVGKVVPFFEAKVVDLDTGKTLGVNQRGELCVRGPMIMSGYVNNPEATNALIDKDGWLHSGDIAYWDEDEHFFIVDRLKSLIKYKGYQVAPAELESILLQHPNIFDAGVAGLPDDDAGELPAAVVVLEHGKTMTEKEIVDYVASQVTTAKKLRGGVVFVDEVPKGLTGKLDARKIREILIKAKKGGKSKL
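Purified P. pyralis luciferase, 10 nM final, with Km-level 10 uM D-luciferin and 10 uM ATP in 50 mM Tris acetate pH 7.5, 10 mM Mg acetate, 0.01% Tween-20, 0.05% BSA; 6-point qHTS titration about 60 µM downward; luminescence read.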
ELG1 genotox: genotoxicity induction in ELG1-luciferase HEK293T cells; HEK293T ELG1-luciferase reporter, luminescence, 16 h; hit rate 1.3% among 330,000; Potency, µM (doses to about 46 µM), most hits filed as activators; note: nearly all actives have a fitted effect of over 60% in size
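Screening used a luciferase reporter fused to human ELG1 in HEK293T cells. Luminescence was read on a CCD plate imager after 16 hr exposure and 30 min ONE-Glo incubation.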
Numbers stand for hits; 0 = inactive; ? = inconclusive; - = no result given; [ ] = remark or other dose. Calls come from the whole dose curve; as a rule, active = well fitted curve in the direction sought with a large enough effect; inconclusive = small, poorly fitted or top-dose-only effect, or another doubt; inactive = no such curve, though single readings can be large; an effect the other way counts as inactive or inconclusive.

SMILES | ELG1 repair inh | NPC1 prom act | SMN2 splice up | Rab9 promoter act | FLuc counter | ELG1 genotox
Cc1ccc(-n2nnc3c(SCC(=O)NCC4CCCO4)ncnc32)cc1 (stereo unspecified) | ? | 0 | 0 | 0 | 5.36µM | 0
Cc1nc2ccccc2c2nc3ccccc3n12 | 0 | 0 | 0 | 0[1.84 µM] | ? | ?
Cc1cc(C(=O)COC(=O)c2cc(Cl)ccc2N)c(C)n1Cc1ccco1 | ? | 3.5µM | 14µM | 2.5µM | 2.4µM | 9.2µM
CCn1cc(Br)c(C(=O)Nc2ccc(Cl)c(Cl)c2)n1 | ? | ? | ? | 3.55µM | ? | ?
OCCSc1nc2ccccc2n1CCOc1ccccc1 | ? | 0 | 0 | 0 | 0 | 0
COC(=O)C(C)Sc1ncnc2c1c(-c1ccccc1)cn2-c1ccc(F)cc1 (stereo unspecified) | - | - | 0 | - | 0 | -
CC1CN(S(=O)(=O)c2cc(C(=O)N(CCc3ccccc3)Cc3ccccc3)ccc2Cl)CC(C)O1 (stereo unspecified) | 23.1µM | 0 | - | 0 | 0 | 0
Oc1ccccc1N=Cc1sc2ccccc2c1Cl | 0 | 0 | 0 | 0 | 2.13µM | 0
O=C(COc1ccc2cc(-c3ccccc3)c(=O)oc2c1)NCC1CCC(C(=O)O)CC1 (stereo unspecified) | ? | 0 | - | 0 | 6µM | 0
O=C(OCC(=O)N1CCCC1)c1ccccc1C(=O)c1ccccc1 | ? | 0 | - | 0 | 0 | 0
Cc1ccc(C2=NS(=O)(=O)N(C)C(C(=O)NC3CCCC3)=C2)cc1 | 0 | 0 | - | 0 | 0 | 0
COc1ccc2nc(NC(=O)CSc3nc(C)cc(C)n3)sc2c1 | ? | 0 | 0 | 0 | 0 | 0
CCCCCc1ccc(-c2ccc(Br)cc2)nc1 | - | - | 0 | - | 2.13µM | -
CC12CCC(C/C1=N\N=C1\NC(=O)/C(=C\c3ccc(Cl)cc3)S1)C2(C)C (stereo unspecified) | ? | 0 | 0 | 0 | 6µM | 0
Cc1ccc(NC(=O)c2cc(-c3ccco3)on2)cc1C | ? | 0 | 0 | 0 | 2.7µM | ?
Cc1ccc2c(=O)cc(C(=O)Nc3c(C(=O)c4ccc(F)cc4)oc4ccccc34)oc2c1C | - | - | 0 | - | 0 | -
Cc1nnc(NC(=O)c2ccc(C)c(S(=O)(=O)N3CCOCC3)c2)s1 | - | - | 0 | - | ? | -
CCCCc1nn2c(=O)cc(COC(=O)COc3ccc(C)cc3)nc2s1 | - | - | - | - | 0 | -
CC(C)(C)c1ccc(C(=O)NNC(=O)c2ccncc2)cc1 | 0 | 0 | - | 0 | 19µM | 0
CCn1c(C)nc2cc(C(=O)NNC(=O)c3ccc(C)cc3)ccc21 | ? | 0 | - | ? | ? | ?
Cc1nc2cc(-c3ccccc3)ccc2o1 | ? | 0 | 0 | 0 | 12µM | 0
COc1ccc(/C=C2\SC(=S)N(CCC(=O)NC3C=CS(=O)(=O)C3)C2=O)cc1 (stereo unspecified) | 0 | 0 | - | 0 | 5.4µM | 0
COc1ccc(-c2nc3ccccc3s2)cc1NC(=O)COc1ccc(C)cc1 | - | - | 1.3µM | - | 0 | -
CCOC(=O)c1ccc(N/N=C/c2cc(Br)cc([N+](=O)[O-])c2O)cc1 | 0 | 0 | 0 | 0 | 1.2µM | 0
Cc1ccc(-n2c(=O)c3c(cnn3C)n(Cc3ccccc3F)c2=O)cc1 | - | - | 0 | - | 0 | -
SMILES | ELG1 repair inh | NPC1 prom act | SMN2 splice up | Rab9 promoter act | FLuc counter | ELG1 genotox
O=c1cc(-c2ccccc2)nc(/C=C/c2ccccc2)[nH]1 | 0 | 0 | - | 0 | 0 | 0
Cc1cc(CNC(=O)[C@@H]2C[C@H]2[C@@H](NP(=O)(c2ccccc2)c2ccccc2)c2ccccc2)nn1C | - | - | 0 | - | - | -
CC1(C)CC(=O)C=C(CN2C(=O)c3ccccc3C2=O)C1=O | 0 | 0 | - | 0 | 0 | 0
Cn1c(C(=O)NCCc2ccccc2)cc2c(=O)n3ccccc3nc21 | - | - | - | - | 0 | -
COc1ccc2oc(=O)c(-c3nc(C)cs3)cc2c1 | ? | ? | 14µM | 2.8µM | ? | ?
Cc1cccc(NC(=O)Cn2c(=O)ccc3cc(S(=O)(=O)N4CCCC4)ccc32)c1C | - | - | - | - | 0 | -
N#C/C(=C(/O)COC(=O)c1ccccc1O)c1nc2ccccc2s1 | 0 | 0 | 0 | 0 | 21.3µM | 0
N#CC(=C1N=c2ccccc2=N1)c1c(O)[nH]c2ccccc12 | ? | 0 | 0 | 0 | ? | 0
O=C1/C(=C\c2ccc3c(c2)OCO3)CCC/C1=C/c1ccc2c(c1)OCO2 | 0 | 0 | 0 | 0 | ? | 0
CC(C)(C)S(=O)(=O)c1cnc(-c2ccc(Cl)cc2)nc1N | ? | 2.51µM | - | 2.24µM | ? | 0
Cc1cc(C)c(C)c(S(=O)(=O)NC(C(=O)O)C(C)C)c1C (stereo unspecified) | 0 | 0 | 0 | 0 | ? | 0
CC(C)c1ccc(-c2noc(SCC(=O)N3CCN(c4ccccc4F)CC3)n2)cc1 | - | - | - | - | 2.4µM | -
Clc1ccc2c(N/N=C/c3ccc(Br)cc3)ccnc2c1 | 16µM | 0 | 0 | 0 | 0 | ?
O=C(Nc1ccc(Cl)cc1Cl)c1ccc2c(c1)OCCO2 | ? | 0.4µM | - | 0.32µM | 0.3µM | ?
CCOC(=O)N1CCN(C(=O)/C=C/c2c(C)nn(-c3ccc(F)cc3)c2Cl)CC1 | ? | 0 | 0 | 0 | 0 | 0
Cc1ccc(C2C=C(c3ccc(Cl)cc3)Nc3nc(NC(=O)c4ccco4)nn32)cc1 (stereo unspecified) | - | - | 0 | - | ? | -
Cc1cccc(OCCCC(=O)Nc2ccc(N(C)C)cc2)c1 | ? | ? | 0 | ? | 8.49µM | ?
C#Cc1ccc(CN2CCCC(C(=O)Nc3ccccc3Oc3cccnc3)C2)cc1 (stereo unspecified) | 0 | 0 | - | 0 | 0 | 0
CN(Cc1ccccc1)Cc1c(O)ccc2ccccc12 | 0 | 0 | - | 0 | 27µM | 0
CCN(CC)c1ccc(-n2cc3c(=O)n(C)c(=O)n(C)c3c2)cc1 | 0 | 0 | 0 | 0 | ? | 0
CCOC(=O)c1ccc(NCc2nc3ccccc3[nH]2)cc1 | ? | ? | 0 | ? | 21µM | ?
COc1ccc(-c2nc3ccccn3c2CN2CCN(c3ccccc3F)CC2)cc1 | ? | 0 | 0 | 0 | 16.9µM | 0
CCCN1CCN(C(=O)c2noc3c2COc2ccc(C)cc2-3)CC1 | ? | 0 | - | 0 | 0 | 0
Cc1ccsc1C(=O)OCC(=O)NC1CCCCC1C (stereo unspecified) | ? | 0 | - | 0 | 0 | 0
O=C1N/C(=N/O)S/C1=C/c1cccnc1 | 0 | 0 | 0 | 0 | ? | 0
CCOC(=O)[C@@H]1C(c2c(OC)cc(OC)cc2OC)=NO[C@@H]1C(=O)OCC | 0 | 0 | 0 | 0 | 0 | 0
O=C1CC(/C=C/c2ccccc2)=Nc2ccccc2N1 | ? | 2µM | 0 | 0.89µM | 2.7µM | ?
CCn1c(SCC(=O)c2cc(C)n(-c3ccc(C(=O)OC)cc3)c2C)nnc1-c1cccnc1 | ? | 0 | 0 | 0 | 15.1µM | 0
CC(=O)Oc1cccc(C(=O)Nc2ccc3c(c2)C(=O)N(CC2CCCO2)C3=O)c1 (stereo unspecified) | 0 | 0 | - | 0 | ? | 0
